# Inconclusive results are not listed. Active and inactive are the calls of the source. Calls come from the whole dose curve; as a rule, active = well fitted inhibition curve with a large enough effect; inconclusive = small, poorly fitted or top-dose-only effect; inactive = flat fitted curve, though single readings scatter.
# System: astro (control astrocytes)
# Test: Drug repurposing screens with cells derived from glioblastoma tumor samples (AID 1345199); note: nearly all actives have a fitted effect of over 40% in size
# Conditions: viability, ATP luminescence, 48 h; series mostly up to 45.9 µM; activity, negative = cell killing: at the top concentration
# In short: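 Primary testing used CD133+ neurospheres from four GBM patients, seven concentrations, 48 h exposure and ATP-based viability; confirmation added three slower-growing patient lines.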
# % is set by controls: 0 for no effect and ±100 for the full control effect; potency is the fitted concentration of half-maximal effect.
SMILES,Potency,"activity, negative = cell killing"
CN=C1CN(O)C(c2ccccc2)=c2cc(Cl)ccc2=N1,inactive,–
CC(C)C[C@H](CN)CC(=O)O,–,-8.15% (inactive)
CC(=O)NC1CCSC1=O (stereo unspecified),inactive,–
NC(=O)c1cc([N+](=O)[O-])cc([N+](=O)[O-])c1,–,-12.4% (inactive)
CCN(CC)CCc1c[nH]c2ccccc12,–,-14.5% [at 108 µM] (inactive)
CC(C)(C)c1ccc(O)cc1,–,-11.7% (inactive)
CC(C)(C)NCC(O)c1cc(Cl)c(N)c(C(F)(F)F)c1 (stereo unspecified),–,-17.2% (inactive)
CN1CC[C@]23c4c5ccc(O)c4O[C@H]2[C@@H](O)CC[C@H]3[C@H]1C5,–,-3.1% [at 91.6 µM] (inactive)
C=CCC1([C@H](C)CCC)C(=O)NC(=O)NC1=O,–,-26.7% [at 91.6 µM] (inactive)
CCN[C@@H](C)Cc1cccc(C(F)(F)F)c1,–,-0.222% [at 91.6 µM] (inactive)
O=[N+]([O-])O[C@H]1CO[C@H]2[C@@H]1OC[C@H]2O[N+](=O)[O-],–,0.374% (inactive)
Clc1cccc(SC2CCNCC2)n1,35.5 µM (active),–
CCN[C@H](C)Cc1cccc(C(F)(F)F)c1,–,-9.81% [at 91.6 µM] (inactive)
NNc1ccccc1,–,-14.5% (inactive)
C[C@]12CC[C@@H]3c4ccc(OC(=O)N(CCCl)CCCl)cc4CC[C@H]3[C@@H]1CC[C@@H]2OP(=O)(O)O,10 µM (active),–
O=c1[nH]oc2c1CCNC2,–,-12.8% (inactive)
c1ccc(CN2CCNCC2)cc1,–,-9% [at 194 µM] (inactive)
COc1cc(CCN)cc(OC)c1OC,–,3.29% [at 108 µM] (inactive)
COC(=O)[C@@H](N)CCCN/C(N)=N/[N+](=O)[O-],–,-0.153% (inactive)
Cc1ncsc1CCCl,–,-9.62% (inactive)
NC1=NC(=O)C(c2ccccc2)O1 (stereo unspecified),–,-2.65% (inactive)

# From PubChem BioAssay (NCATS)
